Screens deposited in PubChem by National Center for Advancing Translational Sciences (NCATS).
MCF10A rerep: DNA re-replication induction in MCF 10a cells; MCF 10A DNA re-replication, Hoechst nuclear intensity, 48 h; Potency, µM (series often up to 46.1 µM), for inactives: at the highest dose activity, positive = re-replication, actives largely listed as activators; hit rate 2.9% among 350,000; further: % of control where 0% means no effect; nearly all actives have a fitted effect of over 50% in size
HT1080-NT tox: kills 2HG-producing HT-1080-NT fibrosarcoma cells; HT-1080-NT fibrosarcoma viability, CellTiter-Glo ATP luminescence, 48 h; Potency, µM (doses to about 46.1 µM), inactives show top-dose activity, negative = less viability, actives largely listed as cytotoxic; hit rate 1.6% among 360,000; AID 686970;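 further: NT is the 2HG producing partner of a matched IDH1 knockdown line; 0% = DMSO-treated cells and -100% = media-only wells without cells; nearly all actives have a fitted effect of over 55% in size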
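750 cells/well, RPMI + 5% FBS; 2 h settle, compound pin-transfer, 48 h at 37 degrees C. CellTiter-Glo 10 min RT, luminescence. Normalized to DMSO and media-only wells.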
KB-V1 cytotox: KB-V1 MDR subline cytotoxicity | KB-V1 MDR cells viability, CellTiter-Glo, 72 h | Potency, µM (highest dose often 46.1 µM), actives largely listed as cytotoxic | hit rate 3.4% among 400,000 | AID 1347076; further: on the % scale 0 is the no-effect control and ±100 the full control effect; nearly all actives have a fitted effect of over 60% in size
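Cytotoxicity toward P-gp-expressing KB-V1 cells was determined as loss of CellTiter-Glo luminescence after 72 h at 37 degrees C. Compounds were tested in quantitative HTS format across a concentration range, with curves fitted to normalized data.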
KB-3-1 tox: kills parental KB-3-1 adenocarcinoma cells; KB-3-1 viability, CellTiter-Glo ATP luminescence, 72 h; Potency, µM (series often up to 46.1 µM), usual class: cytotoxic; hit rate 1.4% among 400,000; AID 1347075; further: on the % scale 0 is the no-effect control and ±100 the full control effect; nearly all actives have a fitted effect of over 60% in size
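72 h, 37 °C compound treatment of KB-3-1 parental cells; CellTiter-Glo added, 10 min, luminescence read. Data corrected against DMSO-only plates and normalized before curve fitting.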
SW480 rerep: induces DNA re-replication in SW480 colon adenocarcinoma cells | SW480 DNA re-replication, Hoechst DNA content imaging, 48 h | hit rate 1.8% among 340,000 | Potency, µM (series often up to 46.1 µM), for inactives: top-dose re-replication activation, actives largely listed as activators; further: % of control where 0% means no effect; nearly all actives have a fitted effect of over 55% in size
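Hoechst fluorescence of nuclei (405 nm excitation, 500-530 nm emission) measured by plate-scanning imager after 48 hr compound exposure at 37 C; re-replication scored as increased number of nuclei with elevated intensity.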
HT1080 IDH1KD tx: HT-1080 IDH1 knockdown cell toxicity (counter line) | HT-1080 IDH1 knockdown viability, ATP luminescence, 48 h | Potency, µM (series often up to 46.1 µM), for the others: top-dose activity, negative = toxicity, hits mostly cytotoxic | hit rate 2% among 360,000;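 further: 0% = DMSO wells and -100% = cell-free medium wells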
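CellTiter-Glo luminescence after 48 h compound exposure at 37 degrees C of IDH1-knockdown HT-1080 cells in 5% FBS RPMI. %Activity scaled between DMSO wells and cell-free media wells, with curves fitted and assigned curve classes.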
Starred values were filed as active, the others as inactive; i = inactive; ? = inconclusive; . = not tested or not shown; ! = a repeat was not active; [ ] = another dose, or the depositor's remark. Only some compounds are listed: those with a hit (about 7.9% of all), similar ones and a draw of the others. The call rests on the fitted dose curve; in most records, active means well fitted curve in the direction sought with a large enough effect; inconclusive means small, poorly fitted or top-dose-only effect, or another doubt; inactive means no such curve, though single readings can be large; an effect the other way counts as inactive or inconclusive. Potency means the concentration at half of the fitted maximal effect.

SMILES	MCF10A rerep	HT1080-NT tox	KB-V1 cytotox	KB-3-1 tox	SW480 rerep	HT1080 IDH1KD tx
COc1ccc(OC)c(NC(=O)c2cc(S(=O)(=O)NCCc3ccc(Cl)cc3)ccc2F)c1	.	.	i	i	.	.
CCOC(=O)Cn1c(=O)c(F)cn(Cc2ccc(OC)c([N+](=O)[O-])c2)c1=O	-3.8%	?	i	i	-7.4%	20.4%
CC(C(=O)Nc1nccs1)N1C(=O)c2ccccc2S1(=O)=O (configuration not stated)	-1.8%	-1.2%	?	i	-2.0%	22.1%
CCS(=O)(=O)c1c([N+](=O)[O-])ncn1C	11.6µM*	?	i	i	?	?
O=C(COC(=O)CCS(=O)(=O)c1ccccc1)NC(=O)c1ccc(OC(F)F)cc1	10.0%	-2.8%	i	i	0.7%	-7.9%
CC(C)Cn1c(-c2cccc(Br)c2)nc2ccccc21	.	.	i	i	.	.
CCNC(=S)N/N=C/c1ccc(OCC(=O)Nc2ccc(C)cc2)cc1	?	5.62µM*	?	i	?	10µM*
O=C(Nc1ccc(N2CCCCC2)c(S(=O)(=O)Nc2ccccc2Cl)c1)c1cccnc1	18.4µM*	-0.5%	.	.	?	-28.8%
CC1(C)CC(=O)C2=C(C1)N(c1ccc(F)cc1)C(N)=C(C#N)C2c1cccs1 (configuration not stated)	18.4µM*	-2.0%	?	i	?	-1.2%
N#Cc1cccc(OCCCN2CCC(C(O)(c3ccccc3)c3ccccc3)CC2)c1	.	?	23.1µM*	?	.	?
COC(=O)c1ccc(C)c(NC(=O)c2ccc(CN3CCc4ccccc4C3)cc2)c1	0.4%	1.4%	i	i	1.5%	-2.3%
COc1ccccc1CNS(=O)(=O)c1ccc(-c2cnc(C3CC3)o2)cc1	?	4.61µM*	5.8µM*!	?	?	?
Cc1ccc(C)c(CN2CCCN(Cc3ccccc3C)S2(=O)=O)c1	.	.	i	i	.	.
CCCCN(CC)S(=O)(=O)N1CCC(C(=O)NCc2ccc(F)cc2)CC1	-12.6%	-1.4%	16.4µM*	i	8.1%	6.2%
Cn1c(Sc2ccc(Br)cc2)c(C=O)c2ccccc21	?	?	?	?	?	25.9µM*
CCOC(=O)[C@H]1[C@H]2COc3ccc(Cl)cc3[C@@H]2N2C(=O)c3cc(F)c(F)cc3NC(=O)[C@@]12C	-4.9%	-6.3%	?	23.1µM*	6.6%	?
COc1ccc(NC(=O)C2(C)CCN2Cc2ccc(OC)c3ccccc23)cc1OC (configuration not stated)	.	?	i	i	.	23.1µM*
CCc1nnc(NC(=O)c2ccc(Cl)c(S(=O)(=O)N3CCc4ccccc43)c2)s1	21.5%	-14.5%	13µM*	20.6µM*	-6.3%	-1.5%[9.24 µM]
Clc1ccc(CNC2CCN(Cc3ccccc3)CC2)cc1	1.3%	-25.6%	i	i	-2.5%	?
COc1cccc2cc(C(=O)C3=C(O)C(=O)N(CCN(C)C)C3c3ccc(F)cc3)oc12 (configuration not stated)	5.8µM*	7.0%	i	i	8.2µM*	3.4%[9.24 µM]
COc1ccc(C(=O)NNC(=S)NC(=O)c2cccs2)cc1	?	?	i	?	14.2%	?
Cn1cnc([N+](=O)[O-])c1S(=O)(=O)Oc1cccc2ccccc12	5.8µM*	1.16µM*	?	?	6.51µM*	2.59µM*
CCOCC(=O)N1CCN(c2ccc([N+](=O)[O-])cc2)CC1	2.9%	-1.3%	18.4µM*	i	-0.7%	-3.8%
COC(=O)c1[nH]c2c(c1C)C(=O)CC(c1cccc(OC)c1)C2 (configuration not stated)	?	0.731µM*	?	?	0.731µM*	0.92µM*
Cc1cccc(C)c1N1CCN(C(c2ccnc3ccccc23)c2nnnn2-c2ccc3c(c2)OCCO3)CC1 (configuration not stated)	.	?	18.4µM*	20.6µM*	.	?
SMILES	MCF10A rerep	HT1080-NT tox	KB-V1 cytotox	KB-3-1 tox	SW480 rerep	HT1080 IDH1KD tx
COc1ccc(NC(=O)c2cc(-c3ccccn3)nc3c(C)cc(C)cc23)c(C)c1	10.3µM*	-4.2%	.	.	?	-2.2%
CC(C)(C)S(=O)(=O)/C(C#N)=N/Nc1ccc(Cl)cc1	?	?	?	?	0.8%	?
COc1ccc(C(=O)COC(=O)CNC(=O)c2ccccc2)cc1F	-4.0%	-2.0%	i	i	-1.7%	19.2%
CCc1ccc(NC(=O)CCNS(=O)(=O)c2ccc3c(c2)CCCC(=O)N3)cc1	.	.	i	i	.	.
COCCn1c(C)cc(C(=O)CSc2nncn2-c2ccccc2)c1C	0.7%	-1.3%	10.3µM*	i	0.4%	11.3%
COc1ccc(C(=O)Nn2c(CC(C)C)nc3cc(OC)c(OC)cc3c2=O)c(OC)c1	-1.7%	4.8%	i	i	-10.3%	1.7%
Cc1ccc(-n2nnc3c(=O)n(CC(=O)NCc4ccco4)cnc32)cc1	25.1%	0.0%	i	?	4.0%	-9.8%
O=C(c1cc(Br)ccc1O)N(Cc1ccco1)Cc1cccs1	.	.	i	?	.	.
O=C(NCc1nnc(SCc2ccccc2)n1-c1ccccc1)C12CC3CC(CC(C3)C1)C2	0.1%	?	?	i	0.8%	?
Cn1ncc(Cl)c1C(=O)NCc1ccc(Cl)cc1	-67.5%	-1.2%	3.66µM*	?	?	-5.5%
Cc1ccc(C)c(S(=O)(=O)Nc2ccc(C(=O)NCC(c3ccco3)N(C)C)cc2)c1 (configuration not stated)	0.7%	4.3%	i	i	-6.8%	0.4%
Cc1ccc(C)c(S(=O)(=O)N2CCCC2CNC(=O)C(=O)NCc2ccccn2)c1 (configuration not stated)	-20.9%	8.8%	i	i	18.4µM*	-5.8%
Cc1ccn2c(=O)c(NC(=O)c3cccc([N+](=O)[O-])c3C)c(C)nc2c1	.	.	i	?	.	.
O=C(Cn1ncc2c3ccccc3n(Cc3ccccc3)c2c1=O)N1CCN(c2ncccn2)CC1	16.1%	-7.0%	5.17µM*	?	3.7%	-24.4%
COc1cc(C(=O)N/N=C(\C)Cc2ccccc2)cc(OC)c1OC	2.06µM*	1.16µM*	i	i	2.59µM*	1.03µM*
COc1ccc(S(=O)(=O)N2CCOCC2)cc1NC(=O)c1ccc(Cl)cc1	-39.3%	2.2%	i	i	0.231µM*	1.6%
COc1ccccc1CNC(=O)C(=O)NCCC1CCCCN1S(=O)(=O)c1ccccc1 (configuration not stated)	11.3%	0.5%	i	i	12.8%	-2.5%
